The AC50 is the midpoint of the concentration-response curve, whichever way the signal moves.

Inconclusive results are not listed. Activity calls are given as the source filed them. The calls were made as follows: active = hit-call score of the fitted dose curve at least 0.9, where 1 is the maximum; inactive = score below 0.9.

Chain of human Cholecystokinin Receptor CCK2 (CCKB) Agonism, CCKBR (gene 887) (P32239 whole entry, looked up): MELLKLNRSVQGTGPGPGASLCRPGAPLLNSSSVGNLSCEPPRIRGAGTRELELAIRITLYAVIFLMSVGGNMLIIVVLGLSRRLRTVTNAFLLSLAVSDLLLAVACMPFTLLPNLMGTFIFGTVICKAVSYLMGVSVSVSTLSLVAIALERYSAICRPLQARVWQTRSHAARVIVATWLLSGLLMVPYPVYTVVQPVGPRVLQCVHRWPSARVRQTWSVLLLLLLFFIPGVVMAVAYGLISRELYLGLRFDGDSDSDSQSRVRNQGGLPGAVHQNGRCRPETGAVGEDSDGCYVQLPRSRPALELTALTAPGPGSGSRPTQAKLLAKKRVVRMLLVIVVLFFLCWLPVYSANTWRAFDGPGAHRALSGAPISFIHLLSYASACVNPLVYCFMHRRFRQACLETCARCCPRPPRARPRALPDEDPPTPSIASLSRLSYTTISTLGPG

The experiment concerns the target human Cholecystokinin Receptor CCK2 (CCKB) Agonism, CCKBR (gene 887) (UniProt P32239). Description: ERF_FR_GPCR_hCCKBR: Eurofins (ERF) G Protein-Coupled Receptor (GPCR) Radioligand Binding LeadHunter Assay for human Cholecystokinin Receptor CCK2 (CCKB) Agonism. Here is the method:
ERF_FR_GPCR_hCCKBR is a biochemical, single-readout assay that uses extracted gene-proteins in a cell-free assay. Measurements were taken 1 hour after chemical dosing in a 96-well plate. See CCK2 (CCKB) Human Cholecystokinin GPCR Binding (Agonist Radioligand) Assay, Cerep.ERF_FR_GPCR_hCCKBR is an assay component calculated from the ERF_FR_GPCR_hCCKBR assay. It is designed to measure radioligand binding using a type of binding reporter as detected by scintillation counting with radiometry technology.Data from the assay component ERF_FR_GPCR_hCCKBR was analyzed at the assay endpoint, ERF_FR_GPCR_hCCKBR, in the positive analysis fitting direction relative to DMSO as the negative control and baseline of activity. Using a type of binding reporter, […] activity can be used to understand changes in binding as they relate to gene CCKBR. To generalize the intended target to other relatable targets, this assay endpoint is annotated to the gpcr intended target family, where the subfamily is cholecystokinin.
Human cells are incubated for 60 minutes at room temprature with [125I]CCK-8s ligand (0.08 nM) and CCK-8s as control inhibitor.Test Sample Requirements: Minimum for 1) Screen: 60 ul of 10 mM stock -OR- 1 mg (pre-weighed) for 10 uM final testing. 2) Dose Response: 90 ul of 10 mM stock -OR- 1 mg (pre-weighed) for a top concentration at 10 uM.
Turning to `O=C(/C=C/c1ccc(O)cc1)CC(=O)/C=C/c1ccc(O)cc1`, the AC50 was 3.43 µM (active).

Source of the values: PubChem BioAssay AID2284151 (EPA ToxCast).
